{"source": "paper PMC7862700", "about": "“An all-to-all approach to the identification of sequence-specific readers for epigenetic DNA modifications on cytosine”", "experiment_in_all_cases": "DAPPL (digital affinity profiling via proximity ligation, sequencing); 10 mM Tris-HCl pH 7.5, 50 mM NaCl, 1 mM DTT, 4% glycerol, room temperature, 30 min; GST-TFs on glutathione beads, 16-mer random dsDNA library, 0.1% formaldehyde crosslink after washing; high values mean tight binding", "conditions_in_all_cases": "protein: recombinant; tags: N-terminal GST; dsDNA, one strand shown", "key": {"[1]": {"target": "T1, FLI1 (Homo sapiens, UniProt Q01543 1-452)", "T1 sequence": "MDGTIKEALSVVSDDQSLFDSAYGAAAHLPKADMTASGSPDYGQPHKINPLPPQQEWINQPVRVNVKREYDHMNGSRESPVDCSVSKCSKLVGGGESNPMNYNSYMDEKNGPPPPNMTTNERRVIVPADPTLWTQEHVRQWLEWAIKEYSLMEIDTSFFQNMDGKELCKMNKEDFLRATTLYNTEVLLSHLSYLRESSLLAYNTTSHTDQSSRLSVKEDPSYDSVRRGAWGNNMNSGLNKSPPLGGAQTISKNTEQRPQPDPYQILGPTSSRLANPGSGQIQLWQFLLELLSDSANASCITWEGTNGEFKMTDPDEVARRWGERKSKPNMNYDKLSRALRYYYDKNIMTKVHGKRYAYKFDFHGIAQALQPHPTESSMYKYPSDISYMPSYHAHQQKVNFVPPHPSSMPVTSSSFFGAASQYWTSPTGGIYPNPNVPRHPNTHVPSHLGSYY", "in_short": "(§1)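 Binding signal is given per hexamer as its read frequency for a factor divided by its frequency in the tag-only sample. GST-fused human transcription factors were expressed in yeast, captured on glutathione beads, barcoded with DNA and pooled with that sample, then incubated with 200 nmole of a 16-mer random double-stranded DNA library in Tris/NaCl/DTT/glycerol buffer for 30 min at room temperature. The pools were then washed, crosslinked, proximity-ligated, amplified by PCR and sequenced on an Illumina NextSeq500.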"}, "[2]": {"target": "T2, ELK1 (Homo sapiens, UniProt P19419 1-428)", "T2 sequence": "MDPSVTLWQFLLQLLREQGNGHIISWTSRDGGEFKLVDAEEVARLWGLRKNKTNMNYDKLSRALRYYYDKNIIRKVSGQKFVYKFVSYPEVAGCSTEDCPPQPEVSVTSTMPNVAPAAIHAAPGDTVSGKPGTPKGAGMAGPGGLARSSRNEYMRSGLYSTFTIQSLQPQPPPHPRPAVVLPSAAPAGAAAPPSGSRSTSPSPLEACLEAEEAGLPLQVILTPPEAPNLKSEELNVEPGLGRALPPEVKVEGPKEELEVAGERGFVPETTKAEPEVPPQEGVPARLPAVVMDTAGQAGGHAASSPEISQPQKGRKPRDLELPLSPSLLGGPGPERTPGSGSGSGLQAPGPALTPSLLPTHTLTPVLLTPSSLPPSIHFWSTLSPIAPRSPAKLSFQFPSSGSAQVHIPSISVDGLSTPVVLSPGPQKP", "in_short": "as §1"}, "[3]": {"target": "T3, GABPA (Homo sapiens, UniProt Q06546 1-454)", "T3 sequence": "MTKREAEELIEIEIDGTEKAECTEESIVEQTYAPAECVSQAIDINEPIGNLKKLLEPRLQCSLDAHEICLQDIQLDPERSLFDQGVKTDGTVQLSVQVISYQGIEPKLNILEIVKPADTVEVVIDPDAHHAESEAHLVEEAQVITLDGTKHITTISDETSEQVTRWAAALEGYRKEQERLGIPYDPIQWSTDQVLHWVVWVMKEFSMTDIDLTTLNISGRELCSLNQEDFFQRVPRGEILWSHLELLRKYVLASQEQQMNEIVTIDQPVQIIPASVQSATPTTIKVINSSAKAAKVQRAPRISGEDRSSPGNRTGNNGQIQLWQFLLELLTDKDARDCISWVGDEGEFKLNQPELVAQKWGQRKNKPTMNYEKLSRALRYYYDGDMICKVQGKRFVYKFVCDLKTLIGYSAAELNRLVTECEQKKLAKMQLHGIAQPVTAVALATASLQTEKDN", "in_short": "as §1"}, "[4]": {"target": "T4, ERG (Homo sapiens, UniProt P11308 1-479)", "T4 sequence": "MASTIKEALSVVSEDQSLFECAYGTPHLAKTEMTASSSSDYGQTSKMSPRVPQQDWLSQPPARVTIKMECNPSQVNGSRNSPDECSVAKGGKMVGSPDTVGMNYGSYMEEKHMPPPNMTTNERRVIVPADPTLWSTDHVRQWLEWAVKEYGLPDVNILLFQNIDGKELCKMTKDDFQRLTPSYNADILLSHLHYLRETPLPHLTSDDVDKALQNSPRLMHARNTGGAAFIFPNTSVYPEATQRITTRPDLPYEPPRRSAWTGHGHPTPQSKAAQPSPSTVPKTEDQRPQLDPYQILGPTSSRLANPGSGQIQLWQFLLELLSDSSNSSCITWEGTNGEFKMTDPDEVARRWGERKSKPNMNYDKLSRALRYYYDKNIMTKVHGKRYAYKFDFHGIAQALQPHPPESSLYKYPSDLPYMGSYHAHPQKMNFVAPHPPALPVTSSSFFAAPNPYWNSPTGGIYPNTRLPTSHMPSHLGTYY", "in_short": "as §1"}, "[5]": {"target": "T5, EHF (Homo sapiens, UniProt Q9NZC4 1-300)", "T5 sequence": "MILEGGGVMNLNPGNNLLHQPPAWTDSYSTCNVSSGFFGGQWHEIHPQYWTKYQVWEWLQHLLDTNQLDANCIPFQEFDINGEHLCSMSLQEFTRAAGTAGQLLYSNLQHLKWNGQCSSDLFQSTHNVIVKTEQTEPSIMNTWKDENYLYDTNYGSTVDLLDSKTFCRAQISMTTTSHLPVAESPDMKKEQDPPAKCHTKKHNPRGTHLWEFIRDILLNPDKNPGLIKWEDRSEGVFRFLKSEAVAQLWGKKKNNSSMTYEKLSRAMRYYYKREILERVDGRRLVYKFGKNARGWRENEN", "in_short": "as §1"}, "[6]": {"target": "SPI1 (Homo sapiens, UniProt P17947 1-270)", "in_short": "as §1"}, "[7]": {"target": "SPIB (Homo sapiens, UniProt Q01892 1-262)", "sequence (Q01892 whole entry)": "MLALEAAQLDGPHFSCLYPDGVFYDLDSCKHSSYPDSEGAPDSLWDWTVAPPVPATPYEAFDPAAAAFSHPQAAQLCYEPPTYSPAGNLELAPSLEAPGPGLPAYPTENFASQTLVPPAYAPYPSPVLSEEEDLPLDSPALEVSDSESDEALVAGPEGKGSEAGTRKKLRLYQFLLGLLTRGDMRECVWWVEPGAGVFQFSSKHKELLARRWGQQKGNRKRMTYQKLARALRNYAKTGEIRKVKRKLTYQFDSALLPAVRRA", "in_short": "as §1"}, "[8]": {"target": "T6, FEV (Homo sapiens, UniProt Q99581 1-238)", "T6 sequence": "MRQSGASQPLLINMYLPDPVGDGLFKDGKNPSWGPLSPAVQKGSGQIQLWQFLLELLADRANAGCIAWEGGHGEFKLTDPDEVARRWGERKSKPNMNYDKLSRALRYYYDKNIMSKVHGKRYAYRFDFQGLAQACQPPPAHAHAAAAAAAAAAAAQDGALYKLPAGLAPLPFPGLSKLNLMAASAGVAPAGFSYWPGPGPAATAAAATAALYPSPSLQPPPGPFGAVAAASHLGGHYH", "in_short": "as §1"}, "[9]": {"target": "ETV5 (Homo sapiens, UniProt P41161 1-510)", "sequence (P41161 whole entry)": "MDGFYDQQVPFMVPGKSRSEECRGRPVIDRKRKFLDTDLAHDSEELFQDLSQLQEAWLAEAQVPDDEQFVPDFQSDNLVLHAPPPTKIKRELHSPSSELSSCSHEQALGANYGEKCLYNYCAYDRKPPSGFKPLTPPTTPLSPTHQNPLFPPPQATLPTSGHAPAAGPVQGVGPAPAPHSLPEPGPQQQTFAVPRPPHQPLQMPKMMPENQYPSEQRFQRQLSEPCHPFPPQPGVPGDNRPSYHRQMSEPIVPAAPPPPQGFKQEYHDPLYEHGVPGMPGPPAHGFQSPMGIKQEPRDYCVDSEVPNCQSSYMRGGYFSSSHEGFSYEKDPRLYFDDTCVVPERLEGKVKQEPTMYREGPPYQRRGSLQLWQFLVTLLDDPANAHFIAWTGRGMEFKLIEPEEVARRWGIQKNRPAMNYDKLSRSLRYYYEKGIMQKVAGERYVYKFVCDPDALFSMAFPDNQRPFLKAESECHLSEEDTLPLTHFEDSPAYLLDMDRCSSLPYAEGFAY", "in_short": "as §1"}, "[10]": {"target": "T7, SPIC (Homo sapiens, UniProt Q8N5J4 1-248)", "T7 sequence": "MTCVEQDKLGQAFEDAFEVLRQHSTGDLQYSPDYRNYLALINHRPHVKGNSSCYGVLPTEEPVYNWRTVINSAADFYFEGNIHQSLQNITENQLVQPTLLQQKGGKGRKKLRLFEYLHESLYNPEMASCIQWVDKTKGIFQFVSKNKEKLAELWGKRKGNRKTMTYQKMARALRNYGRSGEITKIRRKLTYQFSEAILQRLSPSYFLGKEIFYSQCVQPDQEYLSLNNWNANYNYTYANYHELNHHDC", "in_short": "as §1"}, "[11]": {"target": "ELF4 (Homo sapiens, UniProt Q99607 1-663)", "sequence (Q99607 whole entry)": "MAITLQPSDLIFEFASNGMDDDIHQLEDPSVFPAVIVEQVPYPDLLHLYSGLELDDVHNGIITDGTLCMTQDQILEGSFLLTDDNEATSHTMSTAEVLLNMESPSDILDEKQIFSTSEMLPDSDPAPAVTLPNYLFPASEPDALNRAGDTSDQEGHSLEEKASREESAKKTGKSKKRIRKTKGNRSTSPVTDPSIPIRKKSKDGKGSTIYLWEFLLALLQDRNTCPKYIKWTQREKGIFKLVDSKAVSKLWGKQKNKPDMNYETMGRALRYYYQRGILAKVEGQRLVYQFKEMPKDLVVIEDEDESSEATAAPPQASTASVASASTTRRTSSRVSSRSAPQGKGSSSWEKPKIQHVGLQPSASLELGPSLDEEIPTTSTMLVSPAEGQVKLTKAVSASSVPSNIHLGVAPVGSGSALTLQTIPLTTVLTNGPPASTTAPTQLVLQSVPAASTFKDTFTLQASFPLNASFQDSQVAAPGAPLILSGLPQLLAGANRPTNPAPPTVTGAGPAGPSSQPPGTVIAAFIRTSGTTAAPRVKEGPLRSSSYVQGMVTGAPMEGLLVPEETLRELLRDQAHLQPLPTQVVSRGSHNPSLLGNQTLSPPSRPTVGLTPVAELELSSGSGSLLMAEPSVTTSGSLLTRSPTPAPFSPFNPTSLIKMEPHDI", "in_short": "as §1"}, "[12]": {"target": "ETV1 (Homo sapiens, UniProt P50549 1-477)", "sequence (P50549 whole entry)": "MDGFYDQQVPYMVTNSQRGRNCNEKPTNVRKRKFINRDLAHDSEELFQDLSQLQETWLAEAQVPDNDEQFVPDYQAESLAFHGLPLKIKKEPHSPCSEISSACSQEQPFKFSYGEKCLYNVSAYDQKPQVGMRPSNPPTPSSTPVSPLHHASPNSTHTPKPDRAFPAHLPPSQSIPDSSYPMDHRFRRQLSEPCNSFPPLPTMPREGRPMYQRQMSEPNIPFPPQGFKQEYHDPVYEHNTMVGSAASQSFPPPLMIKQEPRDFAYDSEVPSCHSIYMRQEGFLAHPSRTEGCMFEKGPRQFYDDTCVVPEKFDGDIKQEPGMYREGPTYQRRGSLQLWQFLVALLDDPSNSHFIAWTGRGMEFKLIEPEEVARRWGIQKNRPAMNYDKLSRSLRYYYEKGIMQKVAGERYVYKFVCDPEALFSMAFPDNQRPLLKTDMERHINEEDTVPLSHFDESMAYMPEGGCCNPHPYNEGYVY", "in_short": "as §1"}, "[13]": {"target": "T8, ERF (Homo sapiens, UniProt P50548 1-548)", "T8 sequence": "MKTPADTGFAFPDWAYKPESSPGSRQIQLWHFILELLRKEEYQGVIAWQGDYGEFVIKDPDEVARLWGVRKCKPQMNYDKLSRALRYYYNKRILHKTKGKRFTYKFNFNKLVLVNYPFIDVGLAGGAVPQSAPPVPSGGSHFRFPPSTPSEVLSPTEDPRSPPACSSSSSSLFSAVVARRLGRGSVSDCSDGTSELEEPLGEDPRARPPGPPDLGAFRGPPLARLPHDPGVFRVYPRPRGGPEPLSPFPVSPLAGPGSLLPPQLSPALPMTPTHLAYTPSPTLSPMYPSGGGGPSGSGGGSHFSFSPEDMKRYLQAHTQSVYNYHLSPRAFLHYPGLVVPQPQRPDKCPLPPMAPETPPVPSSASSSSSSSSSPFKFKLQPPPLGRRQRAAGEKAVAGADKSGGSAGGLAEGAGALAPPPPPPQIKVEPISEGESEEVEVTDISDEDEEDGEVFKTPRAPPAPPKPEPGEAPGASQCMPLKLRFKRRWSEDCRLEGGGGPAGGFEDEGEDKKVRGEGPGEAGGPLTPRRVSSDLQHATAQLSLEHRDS", "in_short": "as §1"}, "[14]": {"target": "T9, ETV3L (Homo sapiens, UniProt Q6ZN32 1-361)", "T9 sequence": "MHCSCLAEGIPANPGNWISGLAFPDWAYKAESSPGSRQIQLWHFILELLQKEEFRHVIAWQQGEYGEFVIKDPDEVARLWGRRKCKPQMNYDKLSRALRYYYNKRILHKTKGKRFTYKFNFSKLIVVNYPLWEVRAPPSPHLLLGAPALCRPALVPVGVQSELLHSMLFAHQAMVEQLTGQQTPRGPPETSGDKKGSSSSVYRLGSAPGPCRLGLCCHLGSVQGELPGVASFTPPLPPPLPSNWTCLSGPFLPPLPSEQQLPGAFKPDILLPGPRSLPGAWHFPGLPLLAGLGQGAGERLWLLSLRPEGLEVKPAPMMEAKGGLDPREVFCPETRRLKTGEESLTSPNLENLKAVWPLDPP", "in_short": "as §1"}, "[15]": {"target": "T10, ETS2 (Homo sapiens, UniProt P15036 1-469)", "T10 sequence": "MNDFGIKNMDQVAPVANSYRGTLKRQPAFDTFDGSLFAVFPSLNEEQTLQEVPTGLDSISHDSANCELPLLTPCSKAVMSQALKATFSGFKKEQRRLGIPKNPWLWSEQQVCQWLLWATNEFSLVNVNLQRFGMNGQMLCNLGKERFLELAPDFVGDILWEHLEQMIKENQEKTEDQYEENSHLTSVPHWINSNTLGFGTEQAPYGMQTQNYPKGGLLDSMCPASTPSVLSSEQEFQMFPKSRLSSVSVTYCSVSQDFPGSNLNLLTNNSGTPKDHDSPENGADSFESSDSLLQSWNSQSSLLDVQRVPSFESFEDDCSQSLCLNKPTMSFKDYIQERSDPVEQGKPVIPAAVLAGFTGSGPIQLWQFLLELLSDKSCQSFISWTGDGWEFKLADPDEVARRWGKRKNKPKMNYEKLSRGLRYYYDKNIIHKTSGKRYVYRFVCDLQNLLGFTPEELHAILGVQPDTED", "in_short": "as §1"}, "[16]": {"target": "T11, ELF5 (Homo sapiens, UniProt Q9UKW6-2 1-255)", "T11 sequence": "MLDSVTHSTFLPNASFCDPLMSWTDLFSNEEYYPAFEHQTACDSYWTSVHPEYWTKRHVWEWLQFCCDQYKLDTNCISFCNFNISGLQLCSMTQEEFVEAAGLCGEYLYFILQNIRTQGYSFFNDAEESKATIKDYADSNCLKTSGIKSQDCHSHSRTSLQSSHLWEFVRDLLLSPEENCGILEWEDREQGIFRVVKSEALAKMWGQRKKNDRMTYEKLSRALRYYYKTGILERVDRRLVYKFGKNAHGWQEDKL", "in_short": "as §1"}, "[17]": {"target": "T12, ETV3 (Homo sapiens, UniProt P41162-2 1-143)", "T12 sequence": "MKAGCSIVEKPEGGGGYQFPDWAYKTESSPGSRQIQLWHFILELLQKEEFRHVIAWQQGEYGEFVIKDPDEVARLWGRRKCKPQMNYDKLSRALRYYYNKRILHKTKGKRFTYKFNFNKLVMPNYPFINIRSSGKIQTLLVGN", "in_short": "as §1"}}, "data": [{"sequence": "TGGTGC", "values": [{"measurement": "binding signal", "setting": "[1]", "value": "1.12 fold enrichment (6-mer frequency, TF over GST control)"}, {"measurement": "binding signal", "setting": "[2]", "value": "1.14 fold enrichment (6-mer frequency, TF over GST control)"}, {"measurement": "binding signal", "setting": "[3]", "value": "1.1 fold enrichment (6-mer frequency, TF over GST control)"}, {"measurement": "binding signal", "setting": "[4]", "value": "1.16 fold enrichment (6-mer frequency, TF over GST control)"}, {"measurement": "binding signal", "setting": "[5]", "value": "1.15 fold enrichment (6-mer frequency, TF over GST control)"}, {"measurement": "binding signal", "setting": "[6]", "value": "1.12 fold enrichment (6-mer frequency, TF over GST control)"}, {"measurement": "binding signal", "setting": "[7]", "value": "1.06 fold enrichment (6-mer frequency, TF over GST control)"}, {"measurement": "binding signal", "setting": "[8]", "value": "1 fold enrichment (6-mer frequency, TF over GST control)"}, {"measurement": "binding signal", "setting": "[9]", "value": "1.1 fold enrichment (6-mer frequency, TF over GST control)"}, {"measurement": "binding signal", "setting": "[10]", "value": "1.14 fold enrichment (6-mer frequency, TF over GST control)"}, {"measurement": "binding signal", "setting": "[11]", "value": "1.07 fold enrichment (6-mer frequency, TF over GST control)"}, {"measurement": "binding signal", "setting": "[12]", "value": "1.06 fold enrichment (6-mer frequency, TF over GST control)"}, {"measurement": "binding signal", "setting": "[13]", "value": "1.11 fold enrichment (6-mer frequency, TF over GST control)"}, {"measurement": "binding signal", "setting": "[14]", "value": "1.05 fold enrichment (6-mer frequency, TF over GST control)"}, {"measurement": "binding signal", "setting": "[15]", "value": "1.01 fold enrichment (6-mer frequency, TF over GST control)"}, {"measurement": "binding signal", "setting": "[16]", "value": "1.02 fold enrichment (6-mer frequency, TF over GST control)"}, {"measurement": "binding signal", "setting": "[17]", "value": "1.17 fold enrichment (6-mer frequency, TF over GST control)"}]}]}
